Measured values as given in PubChem BioAssay (NCATS).
Records with an inconclusive call do not appear. Where a call stands in place of a potency, no number is given. The source made the active and inactive calls. The call rests on the fitted dose curve; in most records, active means well fitted inhibition curve with a large enough effect; inconclusive means small, poorly fitted or top-dose-only effect; inactive means flat fitted curve, though single readings scatter.

Experiment: qHTS to identify inhibitors of the type 1 interferon - major histocompatibility complex class I in skeletal muscle: primary screen against the NCATS Pharmaceutical Collection (AID 1347407)
Details: human skeletal muscle cells, IFN-b-induced MHC-I HiBiT luminescence, 24 h; series mostly up to 45.9 µM
Outline: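 Luminescence from HiBiT-tagged endogenous HLA-B*08:01 served as the read-out of IFN-beta-induced MHC class I in CRISPR-engineered C25cl48 myoblasts. Cells received 4 ng/ml IFN-beta plus compound (high final 46 uM, […]) for 24 h.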
Potency means the concentration at half of the fitted maximal effect.

Question: Which Potency does the source give for `CCCN(CCC)C(=O)Cc1c(-c2ccc(Cl)cc2)nc2ccc(Cl)cn12` here?
Answer: inactive

Question: Which Potency does the source give for `COP(=S)(OC)Oc1ccc(S(=O)(=O)N(C)C)cc1` here?
Answer: inactive

Question: Which Potency does the source give for `ClCCN1CCCC1` here?
Answer: inactive

Question: With `CC(=O)C1CCOC1=O` (stereo not drawn) as the compound, how does the Potency read?
Answer: inactive

Question: For `C[C@]12CCC(=O)C=C1CC[C@@H]1[C@H]3CC[C@](C)(O)[C@@]3(C)CC[C@@H]12`, which Potency is on record?
Answer: inactive

Question: Which Potency does the source give for `Nc1ccc([As](=O)(O)O)cc1` here?
Answer: inactive

Question: For `C[C@]12CCC(=O)C=C1CC[C@@H]1[C@@H]2CC[C@]2(C)C(=O)CC[C@@H]12`, which Potency is on record?
Answer: inactive

Question: With `CC(C)(N)Cc1ccccc1Cl` as the compound, how does the Potency read?
Answer: inactive

Question: For `C=CCC1([C@H](C)CCC)C(=O)NC(=O)NC1=O`, which Potency is on record?
Answer: inactive

Question: With `C[C@]12CCC(=O)C=C1CC[C@@H]1[C@@H]2CC[C@@]2(C)[C@H]1CC[C@]2(C)O` as the compound, how does the Potency read?
Answer: inactive

Question: For `[N-]=[N+]=CC(=O)OC[C@H](N)C(=O)O`, which Potency is on record?
Answer: inactive

Question: With `NC(=O)c1cc([N+](=O)[O-])cc([N+](=O)[O-])c1` as the compound, how does the Potency read?
Answer: inactive

Question: With `Nc1ccccc1` as the compound, how does the Potency read?
Answer: inactive

Question: With `C[C@@H]1CC2=CC(=O)CC[C@@H]2[C@H]2CC[C@@]3(C)[C@@H](CC[C@]3(C)O)[C@@H]21` as the compound, how does the Potency read?
Answer: inactive

Question: Which Potency does the source give for `COc1cc(CC(C)N)cc(OC)c1OC` (stereo not drawn) here?
Answer: inactive

Question: With `CC(=O)NC1CCSC1=O` (stereo not drawn) as the compound, how does the Potency read?
Answer: inactive

Question: With `Clc1cccc(SC2CCNCC2)n1` as the compound, how does the Potency read?
Answer: inactive

Question: For `CCC1(CC)C(=O)C=CNC1=O`, which Potency is on record?
Answer: inactive

Question: Which Potency does the source give for `COc1cc(OC)c(OC)cc1C=O` here?
Answer: inactive

Question: With `COc1cccc2c1C(=O)c1c(O)c3c(c(O)c1C2=O)C[C@@](O)(C(=O)CO)CC3OC1CC(N2CCOC(OC)C2)C(O)C(C)O1` (stereo partly drawn) as the compound, how does the Potency read?
Answer: 2970 nM (active)

Question: Which Potency does the source give for `COP(=S)(OC)Oc1ccc(SC)c(C)c1` here?
Answer: inactive

Question: For `COc1cc(CCN)cc(OC)c1OC`, which Potency is on record?
Answer: inactive

Question: For `C=CCN1C[C@H](C)N([C@H](c2ccc(C(=O)N(CC)CC)cc2)c2cccc(OC)c2)C[C@H]1C`, which Potency is on record?
Answer: inactive

Question: Which Potency does the source give for `O=[N+]([O-])O[C@H]1CO[C@H]2[C@@H]1OC[C@H]2O[N+](=O)[O-]` here?
Answer: inactive

Question: With `CCC(C)C(C)(COC(N)=O)COC(N)=O` (stereo not drawn) as the compound, how does the Potency read?
Answer: inactive

Question: Which Potency does the source give for `COc1cccc([C@@]2(O)CCCC[C@@H]2CN(C)C)c1` here?
Answer: inactive

Question: For `CCCCC/C=C\C/C=C\C/C=C\C/C=C\CCCC(=O)NCC(=O)O`, which Potency is on record?
Answer: inactive

Question: Which Potency does the source give for `Nc1ccccc1C(=O)O` here?
Answer: inactive

Question: With `CNC(C)(C)Cc1ccccc1` as the compound, how does the Potency read?
Answer: inactive

Question: Which Potency does the source give for `CCCCCCCCCC(=O)O[C@H]1CC[C@H]2[C@@H]3CCC4=CC(=O)CC[C@@H]4[C@H]3CC[C@]12C` here?
Answer: inactive

Question: For `NC1=NC(=O)C(c2ccccc2)O1` (stereo not drawn), which Potency is on record?
Answer: inactive

Question: For `COP(=S)(OC)SCN1C(=O)c2ccccc2C1=O`, which Potency is on record?
Answer: inactive

Question: With `CN1C(=O)COc2c(C(=O)NC3CN4CCC3CC4)cc(Cl)cc21` (stereo not drawn) as the compound, how does the Potency read?
Answer: inactive

Question: For `C[C@H]1[C@@H]2Cc3ccc(O)cc3[C@@]1(C)CCN2C`, which Potency is on record?
Answer: inactive

Question: Which Potency does the source give for `Clc1ccccc1N1CCNCC1` here?
Answer: inactive

Question: For `CCc1cc2c(s1)-n1c(C)nnc1CN=C2c1ccccc1Cl`, which Potency is on record?
Answer: inactive

Question: Which Potency does the source give for `COc1cccc(C(=O)CCN[C@@H](C)[C@H](O)c2ccccc2)c1` here?
Answer: inactive

Question: For `O=C(N/N=C/c1ccc([N+](=O)[O-])o1)c1cc([N+](=O)[O-])cc([N+](=O)[O-])c1O`, which Potency is on record?
Answer: inactive
